# In PubChem BioAssay (EPA / NIEHS):
# Several values for one entry are separate records, joined by “and”; a condition that tells them apart may be missing. Identical values can stand only once. Records with an inconclusive call do not appear. A structure can be active in one record and inactive in another. Activity calls are given as the source filed them. The calls were made as follows: active = hit-call score of the fitted dose curve at least 0.9, where 1 is the maximum; inconclusive = response in the unintended direction; inactive = score below 0.9.
# Key:
# [1] = ATG_XTT_Cytotoxicity: Cytotoxicity Assessment in the Attagene TRANS-FACTORIAL HepG2 Assay (AID 2283584);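 as to AC50: XTT signal for cell number as viability in transfected HepG2 cells; cells exposed to compound for 24 h before reading; active means loss of viability signal versus DMSO baseline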
# In short: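 24 h chemical exposure of reporter-transfected HepG2; XTT signal loss vs DMSO indicates cytotoxicity.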
# [2] = molecular target: Cellular tumor antigen p53 (Homo sapiens) (UniProt P04637); assay: TOX21_p53_BLA_p2_ratio: Tox21 HCT-116 p53 Agonism Beta-lactamase Assay, Ratio, Phase 2 (AID 2283592)
# Sequence of Cellular tumor antigen p53 (Homo sapiens) (P04637 whole entry, looked up): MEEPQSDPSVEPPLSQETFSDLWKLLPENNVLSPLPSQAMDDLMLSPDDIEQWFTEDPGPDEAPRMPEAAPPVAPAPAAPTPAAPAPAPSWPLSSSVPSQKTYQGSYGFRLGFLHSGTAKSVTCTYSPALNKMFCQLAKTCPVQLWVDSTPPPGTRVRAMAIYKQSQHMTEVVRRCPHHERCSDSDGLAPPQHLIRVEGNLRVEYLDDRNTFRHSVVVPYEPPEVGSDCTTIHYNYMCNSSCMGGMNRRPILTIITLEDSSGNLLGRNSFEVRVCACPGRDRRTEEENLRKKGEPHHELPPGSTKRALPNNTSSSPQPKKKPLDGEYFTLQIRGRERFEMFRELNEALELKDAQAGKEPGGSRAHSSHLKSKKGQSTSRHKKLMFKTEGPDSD
# In short: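 DMSO-normalized, positive-direction endpoint derived from the 460 nm/530 nm FRET ratio in HCT116 p53 beta-lactamase reporter cells exposed 16 h at 37C and loaded with CCF4-AM for 2 h.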
# [3] = TOX21_p53_BLA_p3_viability: Viability Assessment in the Tox21 HCT-116 p53 Agonism Beta-lactamase Assay, Phase 3 (AID 2283593);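 also: cells exposed to compound for 16 h before reading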
# In short: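 HCT-116 cells (4000/well) rested 5 h at 37C, then got DMSO compounds by pin tool (217-fold dilution) for 16 h at 37C, 5% CO2. After the bla read, CellTiter-Glo was added and luminescence read at 30 min, room temperature.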
# [4] = molecular target: Cellular tumor antigen p53 (Homo sapiens) (UniProt P04637); assay: TOX21_p53_BLA_p5_ratio: Tox21 HCT-116 p53 Agonism Beta-lactamase Assay, Ratio, Phase 5 (AID 2283599)
# In short: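 HCT-116 cells carrying a p53-inducible beta-lactamase reporter were seeded at 4000 cells/well and dosed after 5 h with compound in DMSO (217-fold dilution). After 16 h at 37C, CCF4-AM substrate was added for 2 h, and the 460/530 nm emission ratio was scored as gain-of-signal versus DMSO.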
# [5] = TOX21_p53_BLA_p5_viability: Viability Assessment in the Tox21 HCT-116 p53 Agonism Beta-lactamase Assay, Phase 5 (AID 2283600)
# In short: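 Here cell health was gauged by ATP levels in wells holding 4000 cells, each treated 16 h with DMSO-delivered compounds at 217-fold dilution; reduced luminescence marked toxicity.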
# [6] = molecular target: Cellular tumor antigen p53 (Homo sapiens) (UniProt P04637); assay: TOX21_p53_BLA_p4_ratio: Tox21 HCT-116 p53 Agonism Beta-lactamase Assay, Ratio, Phase 4 (AID 2283601)
# In short: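 HCT116 cells carrying an inducible beta-lactamase reporter were plated at 4000 cells/well, rested 5 h, then exposed to compounds in DMSO (217-fold dilution) for 16 h at 37C. CCF4-AM substrate was loaded 2 h at room temperature; 460/530 nm emission ratio scored gain-of-signal versus DMSO.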
# [7] = molecular target: Cellular tumor antigen p53 (Homo sapiens) (UniProt P04637); assay: TOX21_p53_BLA_p3_ratio: Tox21 HCT-116 p53 Agonism Beta-lactamase Assay, Ratio, Phase 3 (AID 2283596)
# In short: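 Cells were seeded at 4000/well, rested 5 h at 37C, then dosed with DMSO compound solutions (217-fold dilution) for 16 h. CCF4-AM substrate was loaded for 2 h at room temperature, and the 460/530 nm emission ratio was fitted for gain of signal versus DMSO.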
# [8] = TOX21_p53_BLA_p4_viability: Viability Assessment in the Tox21 HCT-116 p53 Agonism Beta-lactamase Assay, Phase 4 (AID 2283597);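 also: hits lower the luminescence signal meaning cytotoxicity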
# In short: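 In this multiplexed secondary endpoint, HCT116 cells (4000 per well, compound at 5 h, 16 h treatment) received CellTiter-Glo after the beta-lactamase read. Luminescence after 30 min RT reflects ATP, and falling signal marks cytotoxicity.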
# [9] = TOX21_p53_BLA_p2_viability: Viability Assessment in the Tox21 HCT-116 p53 Agonism Beta-lactamase Assay, Phase 2 (AID 2283591);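 also: compound exposure lasted 16 h at 37 °C; actives lower the ATP signal meaning cytotoxicity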
# In short: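 HCT-116 p53-bla cells (4000/well) rested 5 h at 37C, then received compounds in DMSO (217-fold dilution) for 16 h at 37C, 5% CO2. After the CCF4 read, CellTiter-Glo was added; ATP luminescence was read after 30 min at room temperature.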
smiles,measurement,setting,value
CC(=O)OCc1ccc2c(c1)OCO2,outcome,[1],inactive
same,outcome,[2],inactive
same,outcome,[3],inactive
same,outcome,[4],inactive
same,outcome,[5],inactive
same,outcome,[6],inactive
CCCC(=O)C(C)=O,outcome,[1],inactive
same,outcome,[2],inactive
same,outcome,[3],inactive
same,outcome,[7],inactive
same,outcome,[4],inactive
same,outcome,[5],inactive
same,outcome,[6],inactive
O=C1O[C@@H]2[C@@H](O)[C@H](O)O[C@@H]2[C@H]1O,outcome,[1],inactive
same,outcome,[2],inactive
same,outcome,[7],inactive
same,outcome,[8],inactive
same,outcome,[4],inactive
same,outcome,[5],inactive
same,outcome,[6],inactive
Cc1ncc([N+](=O)[O-])n1C,outcome,[1],inactive
same,outcome,[2],inactive
same,outcome,[3],inactive
same,outcome,[7],inactive
same,outcome,[8],inactive
same,outcome,[5],inactive
same,outcome,[6],inactive
CO[Si](CCCn1c(=O)n(CCC[Si](OC)(OC)OC)c(=O)n(CCC[Si](OC)(OC)OC)c1=O)(OC)OC,outcome,[1],inactive
same,outcome,[2],inactive
same,outcome,[3],inactive
same,outcome,[8],inactive
same,outcome,[6],inactive
C/C=C(\C)C(=O)OCc1ccccc1,outcome,[1],inactive
same,outcome,[2],inactive
same,outcome,[3],inactive
same,outcome,[7],inactive
same,outcome,[8],inactive
same,outcome,[5],inactive
same,outcome,[6],inactive
COc1ccc(O)cc1,outcome,[1],inactive
same,outcome,[2],inactive
same,outcome,[3],inactive
same,outcome,[8],inactive
same,outcome,[4],inactive
same,outcome,[5],inactive
same,outcome,[6],inactive
Clc1ccc(Cl)c(Cl)c1Cl,outcome,[1],inactive
same,outcome,[2],inactive
same,outcome,[7],inactive
same,outcome,[8],inactive
same,outcome,[4],inactive
same,outcome,[5],inactive
same,AC50,[6],0.436 nM (active)
CCCCCCCCCCCCSC,outcome,[1],inactive
same,outcome,[2],inactive
same,outcome,[3],inactive
same,outcome,[8],inactive
same,outcome,[4],inactive
same,outcome,[5],inactive
same,outcome,[6],inactive
CC1(C)C(=O)N(Br)C(=O)N1Cl,outcome,[1],inactive
same,outcome,[2],inactive
same,outcome,[3],inactive
same,outcome,[8],inactive
same,outcome,[4],inactive
CCCCCCCCCCCCCCCC(=O)O,outcome,[1],inactive
same,outcome,[2],inactive
same,outcome,[3],inactive
same,outcome,[8],inactive
same,outcome,[4],inactive
same,outcome,[5],inactive
same,outcome,[6],inactive
ClCCCl,outcome,[1],inactive
same,outcome,[2],inactive
same,outcome,[3],inactive
same,outcome,[7],inactive
same,outcome,[8],inactive
same,outcome,[5],inactive
same,outcome,[6],inactive
COc1ccc(NC(=O)CC(C)=O)cc1,outcome,[1],inactive
same,outcome,[2],inactive
same,outcome,[3],inactive
same,outcome,[7],inactive
same,outcome,[8],inactive
same,outcome,[4],inactive
same,outcome,[5],inactive
same,outcome,[6],inactive
CC(C)(C)c1cc(CCC(=O)NN)cc(C(C)(C)C)c1O,outcome,[1],inactive
same,outcome,[2],inactive
same,outcome,[3],inactive
same,outcome,[8],inactive
same,outcome,[4],inactive
same,outcome,[5],inactive
CCCCO,outcome,[1],inactive
same,outcome,[2],inactive
same,outcome,[7],inactive
same,outcome,[8],inactive
same,outcome,[4],inactive
same,outcome,[5],inactive
same,outcome,[6],inactive
NNc1nc(-c2ccc(N)cc2)cs1,outcome,[1],inactive
same,outcome,[2],inactive
same,outcome,[7],inactive
same,outcome,[8],inactive
same,outcome,[4],inactive
same,outcome,[5],inactive
same,outcome,[6],inactive
CO[Si](C)(OC)c1ccccc1,outcome,[1],inactive
same,outcome,[2],inactive
same,outcome,[3],inactive
same,outcome,[7],inactive
same,outcome,[8],inactive
same,outcome,[5],inactive
same,outcome,[6],inactive
CC(C)(N)CO,outcome,[1],inactive
same,outcome,[2],inactive
same,outcome,[3],inactive
same,outcome,[8],inactive
same,outcome,[4],inactive
same,outcome,[5],inactive
same,outcome,[6],inactive
CCCCCNCCCCC,outcome,[1],inactive
same,outcome,[2],inactive
same,outcome,[3],inactive
same,outcome,[7],inactive
same,outcome,[4],inactive
same,outcome,[6],inactive
CN(CCOc1ccc(CC2SC(=O)NC2=O)cc1)c1ccccn1 (stereo unspecified),outcome,[1],inactive
same,outcome,[2],inactive
same,outcome,[3],inactive
same,outcome,[7],inactive
same,outcome,[8],inactive
same,outcome,[4],inactive
same,outcome,[6],inactive
CCCCCCCCCCCCCOS(=O)(=O)O,AC50,[1],148 µM (active)
same,AC50,[2],85.6 µM (active)
same,outcome,[3],inactive
same,outcome,[7],inactive
same,AC50,[8],70.8 µM (active)
same,AC50,[4],85.4 µM (active)
same,AC50,[5],66.6 µM (active)
same,AC50,[6],83600 nM (active)
O=C(O)CCCCC1CCSS1 (stereo unspecified),outcome,[1],inactive
same,outcome,[2],inactive
same,outcome,[3],inactive
same,outcome,[8],inactive
same,outcome,[5],inactive
same,outcome,[6],inactive
CCCCN,outcome,[1],inactive
same,outcome,[3],inactive
same,outcome,[8],inactive
same,outcome,[4],inactive
C=COCCOCCOCCOC=C,outcome,[1],inactive
same,outcome,[2],inactive
same,outcome,[7],inactive
same,outcome,[4],inactive
same,outcome,[5],inactive
same,outcome,[6],inactive
C=CCOc1nc(OCC=C)nc(OCC=C)n1,outcome,[1],inactive
same,outcome,[5],inactive
same,outcome,[6],inactive
CC[C@]12CCCN3CCc4c(n(c5ccccc45)[C@@](O)(C(=O)OC)C1)[C@@H]32,outcome,[1],inactive
same,outcome,[2],inactive
same,outcome,[7],inactive
same,outcome,[4],inactive
same,outcome,[5],inactive
same,outcome,[6],inactive
O=Nc1ccc(Nc2ccccc2)cc1,outcome,[9],inactive
same,AC50,[2],46 µM (active) and 46.3 µM (active)
same,AC50,[3],67 µM (active)
same,outcome,[3],inactive
same,AC50,[7],77.1 µM (active) and 61.3 µM (active)
same,AC50,[8],85.3 µM (active) and 75.2 µM (active)
same,AC50,[4],77.5 µM (active) and 46.3 µM (active)
same,outcome,[5],inactive
same,AC50,[6],76.2 µM (active) and 63 µM (active)
